Experimental data published in PubChem BioAssay (NCATS).
Records with an inconclusive call do not appear. Entries that show only a call come without a potency. Calls of active or inactive are those of the source. The call rests on the fitted dose curve; in most records, active means well fitted cell-killing curve with a large enough effect; inconclusive means small, poorly fitted or top-dose-only effect, or effect the other way; inactive means flat fitted curve, though single readings scatter.

Test system: CAOV3
Assay: Primary qHTS to identify gynecologic anti-cancer compounds using libraries of approved drugs and bioactive compounds (AID 1345084); further: nearly all actives have a fitted effect of over 55% in size
Settings: Gynecologic cancer cell panel viability, ATPlite luminescence, 48 h; series mostly up to 57.5 µM
From the text: National Center for Advancing Translational Sciences [NCATS] Assay Overview: Chemotherapeutic drug responses vary from cancer to cancer and from patient to patient. These variations could be caused by a number of factors including patient genomic background, tumor mutations, tumor heterogeneity, and aspects of drug treatment. Chemotherapeutic drug resistance is also a common issue and can lead to ineffective treatment and patient death. Here we have profiled the cell killing effects of thousands of compounds to characterize the responses in three gynecological cancers, identify cancer-selective compounds, and understand the diversity of responses to these compounds from pan-cancer suppressors to single cell line selective compounds. In this assay, we screened a 7,914 compound drug library that included approved drug and bioactive compounds in six ovarian, three cervical, and […] placental cancer cell lines using the ATPlite assay for cell viability. […] The cervical cancer cell lines included HeLa, Ca Ski, and C-33 A. The placental cancer cell lines included JEG-3. HEK 293T cells were used as the control cell line to determine the selectivity index. ATPlite is a luminescence based assay reliant on the conversion of a luciferase substrate to light in the presence of ATP. As a cytotoxic compound will suppress growth and decrease the number of cells, the concentration of ATP will decrease, and less light signal will be detected in the well.
Assay Protocol Summary: 1,000 cells in 4 uL of media were dispensed into white, solid bottom 1536-well plates using a Multidrop Combi (Thermo Scientific). The Assay plates were incubated for 16 hours at 37 C with 5% CO2 in assay plates, followed by the addition of 23 nL of DMSO or drug dissolved in DMSO. Each compound was assayed in five concentrations (0.092, 0.46, 2.3, 11.5, and 57.5 uM), using the automated Wako 1536 Pin Tool workstation and incubated at 37 C with 5% CO2 48 hours. 4 uL of ATPlite, the ATP monitoring reagent, was then added to the each well of the assay plates using the Multidrop Combi reagent dispenser followed by incubation for 15 minutes at room temperature. The resulting luminescence was measured using the ViewLux plate reader.
Potency means the concentration at half of the fitted maximal effect.

Row | SMILES | Potency | activity change, negative = cytotoxicity
1 | Cc1cc(C(C)Nc2ccccc2)c2nc(N3CCOCC3)cc(=O)n2c1 (stereo not given) | inactive | 
2 | Cc1ccccc1C(=O)c1ccc(Nc2ccc(Br)cc2N)cc1Cl | inactive | 
3 | c1ccc(-c2oc3ncnc(NC[C@@H]4CCCO4)c3c2-c2ccccc2)cc1 | inactive | 
4 | COc1ccc(CCC(=O)Nc2nc3ccc(Cl)cc3s2)cc1OC | inactive | 
5 | OC[C@H]1O[C@@H](OCCc2ccc(O)cc2)[C@H](O)[C@@H](O)[C@H]1O | inactive | 
6 | Cc1cccc2c1CC[C@H](CN1CCC(c3c(Cl)cccc3Cl)CC1)C[C@@H]2O | inactive | 
7 | C[C@@]1(c2cc(-c3cncnc3)c(F)cc2F)CCSC(N)=N1 | inactive | 
8 | CN(C)c1ccc(-c2nc3ncc(Cl)c(N4CCN(CC(=O)Nc5nccs5)CC4)c3[nH]2)cc1 | inactive | 
9 | CCC(=O)N1CCN(c2ccc(-n3c(=O)ccc4cnc5ccc(-c6cnc7ccccc7c6)cc5c43)cc2C(F)(F)F)CC1 |  | -22.6% [at 11.6 µM] (inactive)
10 | Cc1cnc(-c2cc(N3CCN(C(=O)CCS(C)(=O)=O)CC3)ncc2Cl)c(C)c1 | inactive | 
11 | CNC(=O)c1cc(Oc2ccc(NC(=O)Nc3ccc(Cl)c(C(F)(F)F)c3)c(F)c2)ccn1 | inactive | 
12 | COc1ccnc(CS(=O)c2nc3ccc(OC(F)F)cc3[nH]2)c1OC (stereo not given) | inactive | 
13 | CN(C)CCN(Cc1ccc(Cl)cc1)c1ccccn1 | inactive | 
14 | CCNC(=O)c1noc(-c2cc(C(C)C)c(O)cc2O)c1-c1ccc(CN2CCOCC2)cc1 | inactive | 
15 | COc1ccc(-c2cc3nccn3c(Nc3ncccc3C(N)=O)n2)cc1OC | inactive | 
16 | CC(=O)Nc1cccc(-n2c(=O)n(C3CC3)c(=O)c3c(Nc4ccc(I)cc4F)n(C)c(=O)c(C)c32)c1 | inactive | 
17 | CN1CCc2c(n(Cc3ccc(C(=O)NO)cc3)c3ccccc23)C1 | inactive | 
18 | NC(=O)c1ccc(N(C(N)=O)c2c(F)cccc2F)nc1-c1ccc(F)cc1F | inactive | 
19 | O=C(CCCN1CCN(c2ccc(F)cc2)CC1)NC1c2ccccc2CSc2ccccc21 (stereo not given) | inactive | 
20 | c1cc(OCCN2CCCCC2)cc(-c2n[nH]c3ccc(-c4ncn[nH]4)cc23)c1 | inactive | 

Row | SMILES | Potency | activity change, negative = cytotoxicity
21 | Nc1ccc(-c2ccc3ncc4ccc(=O)n(-c5cccc(C(F)(F)F)c5)c4c3c2)cn1 | 631 nM (active) | 
22 | c1ccc(CNc2nc(N3CCOc4ccccc43)nc3c2CCCC3)cc1 | inactive | 
23 | Cc1nc(C(=O)NCC(=O)O)c(O)c2ccc(Oc3ccccc3)cc12 | inactive | 
24 | CC(C)(C)c1nc(-c2cccc(NS(=O)(=O)c3c(F)cccc3F)c2F)c(-c2ccnc(N)n2)s1 | inactive | 
25 | NS(=O)(=O)c1cc(Cl)c(Cl)c(S(N)(=O)=O)c1 | inactive | 
26 | CC1=C(C(=O)Nc2cc3cn[nH]c3cc2F)C(c2ccc(C(F)(F)F)cc2)CC(=O)N1 (stereo not given) | inactive | 
27 | CCCCC(F)(F)[C@@]1(O)CC[C@H]2[C@H](CC(=O)[C@@H]2CCCCCCC(=O)O)O1 | inactive | 
28 | CCCCn1c(=O)n(Cc2ccccc2F)c(=O)c2[nH]c(Cc3ccc(NC(C)=O)cc3)nc21 | inactive | 
29 | Cc1cc(-c2ncc(CC(=O)Nc3ccc(-c4cnccn4)cn3)cc2C)ccn1 | inactive | 
30 | Nc1[nH]nc2nnc(-c3c(-c4ccccc4)nn4ccccc34)cc12 | inactive | 
31 | CN(C)c1nc(Cc2ccc(NC(=O)c3ccc(C(F)(F)F)cc3)cc2)nc(N(C)C)c1CC(=O)O | inactive | 
32 | COC(=O)N1CCN(Cc2cccc(NC(=O)Nc3ccc(C)nc3)c2F)CC1 | inactive | 
33 | CCn1c(-c2nonc2N)nc2cncc(CNC3CCNCC3)c21 | inactive | 
34 | Cc1c(C(=O)Nc2ccc(N3C[C@@H](C)O[C@@H](C)C3)nc2)cccc1-c1ccc(OC(F)(F)F)cc1 | inactive | 
35 | COc1nccc(-c2c(-c3ccc(F)cc3)ncn2C2CCNCC2)n1 | inactive | 
36 | CNC(=O)c1c(-c2ccc(F)cc2)oc2cc(N(CCO)S(C)(=O)=O)c(C3CC3)cc12 | inactive | 
37 | O=C(CO)N1CCC(c2[nH]nc(-c3ccc(Cl)cc3)c2-c2ccncn2)CC1 | inactive | 
38 | CCN(CCO)CCCOc1ccc2c(Nc3cc(CC(=O)Nc4cccc(F)c4)[nH]n3)ncnc2c1 | inactive | 
39 | COc1cc2ncnc(Nc3cc(Br)c(O)c(Br)c3)c2cc1OC | inactive | 
40 | Cc1ccc2c(c1)C(=O)[C@]1(O)CCN(c3ccccc3)C1=N2 | inactive | 
